Screening results deposited in PubChem by several laboratories.
SKKanGAS inh: blocks kanamycin growth of S. pyogenes SKKanGAS strain. inhibition, % at 7.5 µM. BacTiter-Glo, 6 h. 300,000 tested, 1.3% active;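 active means mean replicate score, as percent of positive control median, at least 50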;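 further: strain carries kanamycin resistance gene driven by streptokinase promoter and grows in 40 µg/ml kanamycin; loss of luminescence reflects streptokinase promoter inhibition or plain growth inhibition; 0% = median of DMSO wells and 100% = positive control at its reference dose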
TPT1 inhibitor: blocks Candida albicans tRNA 2'-phosphotransferase; recombinant caTPT1, FP RNA substrate dephosphorylation; 300,000 tested, 0.81% active; inhibition, % at 5 µM;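 active means inhibition above the mean of all tested compounds plus 3 SD, set per screening campaign, cut at about 24% in these data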;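 further: plate controls were DMSO alone for no effect and ferristatin control at 100 nM for full effect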
WT yeast gro inh: growth inhibition of WT yeast, mitochondrial fusion screen | mitochondrial fusion phenotypic screen, WT strain | inhibition, % at 10 µM | AID 1362 | 190,000 tested, 2.1% active; in the data active means inhibition above about 58%; tested in S. cerevisiae
Platelet DG rel: modulates dense granule release in human platelets | human platelet-rich plasma, SFLLRN dense granule ATP release, luminescence | inhibition, %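 (compounds screened at 7.5 µM in platelet-rich plasma)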 | 300,000 tested, 0.22% active;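 active means mean replicate score, as percent of positive control, at or above 50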
PHOSPHO1 inh: PHOSPHO1 (human) inhibition | Q8TCT1 | recombinant PHOSPHO1, absorbance phosphatase assay | inhibition, % at 13.3 µM | 290,000 tested, 1.1% active | AID 1565; in the data active means inhibition above about 60%
Target sequence (Q8TCT1 whole entry, looked up): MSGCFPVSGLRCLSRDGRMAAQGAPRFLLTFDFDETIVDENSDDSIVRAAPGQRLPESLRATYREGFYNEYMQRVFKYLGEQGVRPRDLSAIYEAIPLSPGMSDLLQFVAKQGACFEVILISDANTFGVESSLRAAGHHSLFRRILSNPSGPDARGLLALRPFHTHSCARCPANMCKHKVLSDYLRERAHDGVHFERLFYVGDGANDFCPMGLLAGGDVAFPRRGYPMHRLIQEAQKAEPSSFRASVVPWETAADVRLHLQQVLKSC
Rtt109 Vps75: blocks Candida albicans Rtt109/Vps75 acetyltransferase activity; AID 540336; purified Rtt109/Vps75, ThioGlo CoA-SH fluorescence, 4 h; 330,000 tested, 0.16% active; inhibition, % at 34.9 µM;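 active means inhibition of at least 50% in every replicate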
Target sequence (Q5AAJ8 whole entry, looked up): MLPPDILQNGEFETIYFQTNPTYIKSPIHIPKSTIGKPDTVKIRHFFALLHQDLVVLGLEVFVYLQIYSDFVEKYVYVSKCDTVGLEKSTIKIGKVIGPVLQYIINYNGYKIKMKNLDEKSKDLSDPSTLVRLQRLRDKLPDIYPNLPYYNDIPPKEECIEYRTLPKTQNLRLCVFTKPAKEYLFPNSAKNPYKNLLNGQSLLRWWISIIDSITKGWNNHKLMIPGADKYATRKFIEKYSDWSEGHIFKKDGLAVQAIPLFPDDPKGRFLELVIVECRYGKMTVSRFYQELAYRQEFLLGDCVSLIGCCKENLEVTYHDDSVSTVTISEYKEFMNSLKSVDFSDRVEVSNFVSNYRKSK
* marks the source's active call; other numbers are inactive results; ? = inconclusive; . = not tested or not shown. Hits are enriched below; roughly 3.9% of the tested compounds scored in any of these assays.

SMILES | SKKanGAS inh | TPT1 inhibitor | WT yeast gro inh | Platelet DG rel | PHOSPHO1 inh | Rtt109 Vps75
Cc1noc(C)c1S(=O)(=O)Nc1ccc2c(c1)C(=O)N([C@H](C)CO)C[C@H](C)[C@@H](CN(C)C(=O)Nc1ccc3c(c1)OCO3)O2 | . | . | . | . | . | -13
CC(=O)Nc1ccc(NC(=O)C(C)OC(=O)CN2C(=O)C3CCCCC3C2=O)cc1 (centres undefined) | . | . | . | . | . | -11
O=C(CSc1ccc([N+](=O)[O-])cc1)Nc1nnc(C2CC2)s1 | . | . | . | . | . | 0
CC1(C)Cc2ccccc2-c2nnc(SCC(=O)N3CCN(c4ccccc4)CC3)n21 | -2 | 0 | 61* | 2 | -94 | 15
O=C1Nc2ccccc2Oc2cc([N+](=O)[O-])ccc21 | 9 | 12 | 19 | 7 | 12 | 3
CC(C)(C)c1ccc(OCC(=O)NNC(=O)CCc2ccccc2)cc1 | -26 | 2 | 16 | 1 | 19 | -7
O=C(c1c(F)c(F)c(F)c(F)c1F)N(Cc1ccccc1)Cc1ccccc1 | 25 | 0 | 66* | 0 | 7 | 4
CCOC(=O)c1ccc(N2C(=O)CC(SCC(=O)Nc3ccc(S(N)(=O)=O)cc3)C2=O)cc1 (centres undefined) | 2 | -2 | 0 | 10 | -39 | .
CN(C)CCCNS(=O)(=O)c1ccc(NC2CCCCCC2)c([N+](=O)[O-])c1 | 4 | -2 | . | 2 | 10 | 9
CCOc1ccc(Br)cc1C1C(C(=O)OC)=C(N)Oc2cc(N(C)C)ccc21 (centres undefined) | -4 | 8 | 59* | 24 | 4 | -14
Cc1cc(SCC(=O)c2ccc(Cl)cc2)nc(=O)[nH]1 | -2 | 7 | . | 2 | 13 | 5
Cc1n[nH]c(C)c1CCOc1ccc(C(C)C)cc1 | 96* | -2 | 27 | -2 | -26 | 19
CCCOC(=O)CSC1=C(C#N)C(c2ccccc2OCC)C(C#N)C(=O)N1 (centres undefined) | 3 | 2 | 9 | -21 | 75* | 6
CN(C)c1ccc(/C=N/NC(=O)c2ccccc2)cc1 | 7 | 0 | 7 | 18 | -3 | .
N#CC1=C(N)Oc2c(ccc3ccccc23)C1c1cccs1 (centres undefined) | 8 | 7 | 19 | 2 | 93* | .
Cc1cc(C)n(Cc2ccc(Cl)cc2Cl)c(=O)c1S(=O)(=O)c1ccccc1 | 57* | -3 | 31 | -9 | 18 | 14
NNC(=O)c1ccc2nc(-c3ccc(Br)cc3)cn2c1 | -3 | 1 | 71* | 2 | 0 | 7
CCNCc1cc(Cl)c(OCc2ccccc2)c(OCC)c1 | -8 | -1 | 12 | -5 | 32 | 15
COc1ccccc1Cn1c(C(C)C)nc2ccccc21 | 0 | -2 | . | 6 | 16 | 0
Cc1ccc2sc(NNC(=O)c3cc(-c4cccs4)nc4ccccc34)nc2c1C | 90* | 5 | 31 | -4 | -1 | .
Cc1ccc(/C=C2\SC(=S)N(/N=C/c3cc([N+](=O)[O-])ccc3O)C2=O)o1 | -8 | 7 | 5 | 3 | 60 | 3
CCOC(=O)c1c(N)sc2c1CCSC2 | 4 | 6 | -3 | -4 | 65* | 0
O=[N+]([O-])c1cc(Br)c(O)c(/C=N/Nc2nnnn2-c2cccc3ccccc23)c1 | 66* | 15 | 12 | 4 | -5 | 1
COc1ccc(-n2c(=S)[nH]c3cc(C(=O)Nc4ccc(F)cc4)ccc3c2=O)c(OC)c1 | 20 | -1 | . | 7 | 27 | 9
Cc1ccccc1CN(C)C(C)C(=O)NCc1ccccc1 (centres undefined) | 2 | . | . | 1 | 15 | -5
SMILES | SKKanGAS inh | TPT1 inhibitor | WT yeast gro inh | Platelet DG rel | PHOSPHO1 inh | Rtt109 Vps75
N/C(=N\OC(=O)c1ccc(Cl)cc1)c1[nH]ncc1Br | 1 | -1 | . | 52* | 37 | 6
Cc1cc(NCc2ccccn2)n2nc(C)c(-c3ccc(Cl)cc3)c2n1 | 81* | 1 | . | . | 49 | 2
CCO/C=C1\SC(=S)N(c2ccc(Cl)cc2)C1=O | 8 | 2 | . | 3 | -35 | -82
COc1ccccc1-c1c(C#N)c(N)nc2c1CCc1ccccc1-2 | -4 | 5 | 67* | -8 | 1 | -34
O=C(CSc1nncn1-c1ccccc1)Nc1ccc(N2CCOCC2)cc1 | -5 | -8 | -4 | -14 | 87* | -1
O=[N+]([O-])c1cccc(C=NNC(=S)NC23CC4CC(CC(C4)C2)C3)c1 | . | . | . | . | . | 3
CC(=O)c1ccc(NC(=O)c2ccc([N+](=O)[O-])o2)cc1 | 9 | . | . | 1 | 29 | -1
Cc1ccc(/C=C/C2=NN(Cc3ccccc3Cl)C(=O)CC2)cc1 | 27 | 1 | 59* | 0 | 3 | 0
N#Cc1c(NC(=S)NC(=O)c2ccccc2)sc2c1CCC2 | 11 | 3 | -5 | 0 | -20 | -4
Cc1cc(C)cc(Nc2nc3ccccc3c(=O)[nH]2)c1 | -5 | 0 | 22 | 0 | 32 | -2
O=C(CN1CCN(C(=O)C2CCCO2)CC1)Nc1cc(C(F)(F)F)ccc1Cl (centres undefined) | -10 | 3 | . | -9 | . | 7
Cc1nc(C)c(C(=O)N/N=C/c2cc(Br)ccc2O)s1 | 91* | 24 | . | -3 | 10 | -6
CCc1ccc(C(O)(c2ccccc2OC)C(CN2CCOCC2)c2ccccc2)cc1 (centres undefined) | -2 | 2 | 77* | 7 | -14 | 9
CCCC[C@@H]1CNC(=S)N1CCC12CC3CC(CC(C3)C1)C2 | 45 | 3 | 65* | -1 | 30 | 1
O=[N+]([O-])c1ccc(S(=O)(=O)NCCS(=O)(=O)N2CCN(c3ccccc3)CC2)cc1 | 2 | -2 | . | -8 | 12 | 5
c1ccc(-c2oc3ncnc(NCCCn4ccnc4)c3c2-c2ccccc2)cc1 | ? | -2 | 73* | -4 | -14 | 0
Cc1cccc(NC2=C/C(=N/S(=O)(=O)c3cccs3)c3ccccc3C2=O)c1 | . | 1 | 20 | . | -23 | -1
CCOC(=O)Cc1cc(=O)[nH]n(-c2ccccc2)c1=O | . | . | . | . | . | 1
Cc1cccc(N2CCN(C(=O)c3cc4n(n3)C(C(F)(F)F)CC(c3ccco3)N4)CC2)c1C (centres undefined) | ? | -3 | 61* | 2 | 0 | 12
CC(=O)/C(=N/Nc1ccc([N+](=O)[O-])cc1)N1CCCc2ccccc21 | 9 | 15 | . | 3 | 38 | -2
CC(C)NC(=O)COc1coc(CN2CCN(c3ccccc3F)CC2)cc1=O | 10 | -2 | . | -14 | 30 | -17
CN1CCN(c2nc(-c3ccccc3)ncc2S(=O)(=O)c2ccccc2)CC1 | -4 | -3 | -8 | -6 | -38 | 16
COC(=O)c1sc2nc(C)nc(SCC(=O)Nc3sccc3C(N)=O)c2c1C | . | . | . | . | . | 3
Cc1ccc(NC(=S)N/N=C2/CCCCc3ccccc32)cc1 | 8 | -2 | . | -4 | 25 | 19
Cc1nn2c(N3CCOCC3)cc(C(C)(C)C)nc2c1-c1ccccc1 | -1 | -3 | . | 2 | 19 | 6
O=C(Nc1nnc(-c2cccs2)o1)c1cccc(C(F)(F)F)c1 | 92* | 2 | 62 | 24 | 1 | -15
